# Reference: the supplement of paper PMC6555819
# Columns and labels:
# Assay in all cases: PBM binding z-score (relative to random genomic background probes); higher = stronger binding; sequences stand for … in GC…GCGATTGACAGCGTAGAATGAAGG
# [1] = test system: FXR:RXRa (NR concentration 270 nM, RXRa partner concentration 90 nM)
# Summary of the method: (§1)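 The probes on custom Agilent 4×180K protein-binding microarrays were double-stranded, with 34-nt variable regions bearing direct-repeat seeds, single-nucleotide variants, half-site ablations and random human genomic background sequences. Incubation lasted 1 h with ligand-free nuclear receptor dimers in PBS pH 7.4, 2% milk, 0.02% Triton X-100, 1 mM DTT, 0.2 mg/mL BSA and 0.4 mg/ml salmon testes DNA. Antibodies against each partner (one per run) detected bound dimers, and fluorescence scans were regression-normalized. Binding z-scores take the random background probes as reference.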
# [2] = test system: LXRa:RXRa (NR concentration 270 nM, RXRa partner concentration 90 nM)
# Summary of the method: as §1
# [3] = test system: LXRa homodimer (NR concentration 270 nM)
# Summary of the method: as §1
# [4] = test system: LXRb:RXRa (NR concentration 270 nM, RXRa partner concentration 90 nM)
# Summary of the method: as §1
# [5] = test system: LXRb homodimer (NR concentration 270 nM)
# Summary of the method: as §1
# [6] = test system: PPARa:RXRa (NR concentration 270 nM, RXRa partner concentration 90 nM)
# Summary of the method: as §1
# [7] = test system: PPARg:RXRa (NR concentration 180 nM, RXRa partner concentration 90 nM)
# Summary of the method: as §1
# [8] = test system: PPARg:RXRa 270nM:90nM, anti-RXR (NR concentration 270 nM, RXRa partner concentration 90 nM)
# Summary of the method: as §1
# [9] = test system: PPARg:RXRa 30nM:10nM, anti-RXR (NR concentration 30 nM, RXRa partner concentration 10 nM)
# Summary of the method: as §1
# [10] = test system: PPARg:RXRa 90nM:30nM, anti-RXR (NR concentration 90 nM, RXRa partner concentration 30 nM)
# Summary of the method: as §1
# [11] = test system: PPARg:RXRa DBDmut IVT, anti-RXR (DBD mutation: RXRa K156A/R161A, NR concentration 270 nM, RXRa partner concentration 90 nM)
# Summary of the method: as §1
# [12] = test system: PPARg:RXRa IVT, anti-PPARg (NR concentration 270 nM, RXRa partner concentration 90 nM)
# Summary of the method: as §1
# [13] = test system: PPARg DBDmut:RXRa IVT, anti-PPARg (DBD mutation: PPARg1 K132A/R137A, NR concentration 270 nM, RXRa partner concentration 90 nM)
# Summary of the method: as §1
# [14] = test system: PPARg DBDmut IVT, anti-PPARg (DBD mutation: PPARg1 K132A/R137A, NR concentration 270 nM)
# Summary of the method: as §1
# [15] = test system: PPARg homodimer (NR concentration 180 nM)
# Summary of the method: as §1
# [16] = test system: PXR:RXRa (NR concentration 270 nM, RXRa partner concentration 90 nM)
# Summary of the method: as §1
# [17] = test system: PXR homodimer (NR concentration 270 nM)
# Summary of the method: as §1
# [18] = test system: RARa:RXR (NR concentration 270 nM, RXRa partner concentration 90 nM)
# Summary of the method: as §1
# [19] = test system: RARa homodimer (NR concentration 270 nM)
# Summary of the method: as §1
# [20] = test system: RARb:RXRa (NR concentration 270 nM, RXRa partner concentration 90 nM)
# Summary of the method: as §1
Sequence,PBM binding z-score [1],PBM binding z-score [2],PBM binding z-score [3],PBM binding z-score [4],PBM binding z-score [5],PBM binding z-score [6],PBM binding z-score [7],PBM binding z-score [8],PBM binding z-score [9],PBM binding z-score [10],PBM binding z-score [11],PBM binding z-score [12],PBM binding z-score [13],PBM binding z-score [14],PBM binding z-score [15],PBM binding z-score [16],PBM binding z-score [17],PBM binding z-score [18],PBM binding z-score [19],PBM binding z-score [20]
TTACCAAGGTGAAAGGTCGTCGATGCACGCCTTG,3.2,3.29,0.0373,2.77,-0.541,5.6,9.29,8.47,7.23,9,2.84,5.42,0.568,0.68,1.99,4.17,-0.076,6.52,-0.215,3.27
ATTCCAAGGTGATCGTGAGGTCGTTGATACTAAC,2.16,1.56,0.734,1.23,0.167,1.52,0.194,0.382,0.172,0.122,0.951,1.47,0.731,0.342,0.792,3.26,1.64,2.55,0.906,1.33
ATTTCTAGGTAAAGTTCAGTGAAAGATCGATAGA,1.69,2.17,1.41,1.4,1.27,2.82,3.19,4.21,2.41,4.03,4.75,4.3,2.07,2.14,2.58,2.41,2.25,1.36,2.45,2.95
TGAATGAGGTTAAAAATCAGGGAACGTGGCGTCG,1.83,1.78,-0.491,1.1,0.545,2.87,1.72,2.33,1.16,1.77,1.43,1.8,0.361,0.195,-0.0328,0.848,-0.0817,1.45,-0.472,1.32
CCTAGCAGGCCAGGGTCACTGAAGCATTTCGCTT,2.08,1.76,-0.679,2.1,-1.29,3.35,0.613,1.95,-0.0383,1.16,0.0332,1.16,-1.43,-1.48,1.08,3.04,-0.468,3.83,-0.64,2.55
TCATATAGGTAAACAGGTGAGAGTCCGTAAGTTA,0.963,0.822,0.145,0.682,0.166,2.04,2.39,3.16,3.77,3.41,4.89,4.22,0.855,1.05,0.708,0.6,0.674,0.689,1.25,0.677
CAGCCTAGATCAGGGCCAGTATAGGAGGAACGTT,-0.83,-0.998,-0.438,-1.08,-1.15,-0.772,0.274,-0.997,-0.386,-0.789,-0.475,-0.568,-0.718,-0.931,-0.197,-0.797,-0.456,-0.741,-0.525,-0.399
CCAGACGGGTGAGAAGGTAACTCAGCCTCGATTA,-0.446,-0.488,-0.527,-0.4,-1.08,0.109,0.208,0.0448,-0.616,-0.191,0.114,0.156,-1.55,-1.37,0.298,-0.708,-0.553,-0.463,-0.518,-0.128
GCTAGTTGGTCAGTAAAAGGTCACATACCGGTCG,2.76,4.16,4.82,4.01,0.816,4.22,2.57,4.42,2.3,3.92,1.23,2.96,0.372,0.203,6.37,4.88,0.988,5.66,3.62,4.23
ACAGTCAGGTGATGAAGGTAACTCAGGCTATCAT,0.11,-0.185,-0.351,-0.331,-0.338,0.116,0.349,-0.0826,0.0143,-0.0221,0.347,0.415,0.348,0.294,0.022,-0.36,-0.211,0.136,-0.284,0.503
TCTATTAGTTGAAGGCCAACCGACGAGTCCGTTT,0.871,1.16,0.259,0.921,0.342,1.28,0.257,2.32,4.11,2.96,2.37,0.522,0.431,0.553,1.36,0.903,1.4,0.79,1.21,1.02
GCAGACAGGTTAAACGCAGGTAACTCAGGGTGGC,0.61,1.65,-0.225,0.687,-0.662,1.7,0.69,0.222,-0.592,-0.245,0.14,-0.197,-0.311,-1.1,-0.225,0.235,-0.788,1.11,-0.374,1.12
CAAACTAGGTCACAGAGGTCAAATTCCGTGCGTA,7.61,6.88,8.33,6.71,3.6,6.59,10.5,8.65,7.13,8.61,8.77,8.98,8.04,3.55,6.47,7.14,12.3,7.83,3.22,5.4
TCTCGGAGGACACGAAGGACAGAGCTTTCCAGAG,0.358,-0.306,-0.452,-0.355,-1.07,-0.0833,0.271,0.836,2.13,1.3,1.14,0.0636,-0.366,-1.09,-0.347,-0.352,-0.367,0.0176,-1.01,1.54
CGAACTAGGTCATCTAGGACAGTGAATACATTGA,4.09,2.49,0.484,2.12,-0.144,4.72,7.33,6.44,3.66,5.7,8.06,8.21,3.51,1.83,2.99,1.73,0.602,2.23,0.753,3.92
